Measurements from PubChem BioAssay AID1950 (The Scripps Research Institute Molecular Screening Center, 2009).
Hit rate of the full screen: of about 300,000 compounds, about 1,000 (0.33%) were called active. Rule as the data show it: active = inhibition above about 28%; inactive = the rest. The list comes from a sample in which actives are over-represented; it also holds similar structures and randomly drawn compounds.

System: EBNA-1 (Epstein-Barr virus nuclear antigen 1), Human herpesvirus 4
Assay: EBNA-1 DNA-binding inhibitors, primary screen, biochemical, fluorescence polarization (AID 1950)
Conditions: at 14.8 µM, hits give high values

inhibition, inactive:
CCc1c(C)nc2ncnn2c1N1CCC(C(=O)NCc2ccc3c(c2)OCO3)CC1 7.74%
COc1ccc(N(C)C(=O)C2CCN(S(=O)(=O)c3cccc4nsnc34)CC2)cc1 -5.5%
O=C(NCc1ccccc1)C1=C[C@@H](c2ccccc2)C[C@@H](OCCCCO)O1 -2.36%
Cc1ccc(NC(=O)CN(C)C(=O)Cn2nnc(-c3ccccc3)n2)cc1 -4.13%
OC(COc1ccc(CN2CCSCC2)cc1)CN1CCCCC1 (stereo not drawn) 3.92%
O=C(N/N=C/c1ccc(O)cc1)/C(=C/c1ccc([N+](=O)[O-])cc1)NC(=O)c1ccccc1 11.3%
CCNS(=O)(=O)c1ccc(CCC(=O)N2CCN(c3cc(Cl)ccc3C)CC2)cc1 -2.62%
CCC(=O)Nc1ccc(S(=O)(=O)NCC2CCCO2)cc1 (stereo not drawn) 4.88%
NC(=O)c1ccc(NC(=O)COC(=O)c2ccc([N+](=O)[O-])cc2)cc1 7.68%
Nc1nc(SCC(=O)Nc2ccc(Cl)cc2C(F)(F)F)n[nH]1 -6.65%
CCCn1c2ccccc2c2cnn(CC(=O)NCCCN3CCCCC3CC)c(=O)c21 (stereo not drawn) -11.4%
Cc1ccn2c(=O)nc(SCC(=O)NCc3ccc(F)cc3)nc2c1 -14.5%
O=C(CN1CCCCC1)N1c2ccccc2Sc2ccc(C(F)(F)F)cc21 -8.22%
CC1=NN(C(N)=S)C(=O)C1N=Nc1cc(Cl)ccc1Cl (stereo not drawn) -8.59%
CC(C)Nc1nc(N(c2ccccc2)c2ccccc2)nc(-n2ccnc2)n1 1.21%
CCCCNC(=O)CSc1nc2ccc(NC(=O)CSc3nnc(N)s3)cc2s1 6.23%
O=C(CC(=O)N/N=C\c1cccc(Cl)c1Cl)NCc1ccccc1 0.69%
COc1ccc(-c2nn(-c3ccccc3)cc2/C=C2/SC(=S)N(CCCC(=O)O)C2=O)c(C)c1 5.71%
Cc1cccc(C(=O)Nc2ccc3c(c2)C(=O)N(CC(C)C)C3=O)c1 -2.99%
CCCCNC(=O)C1(O)c2ccccc2NC(=O)N1c1ccc(Cl)cc1 (stereo not drawn) -19.8%
CC(=O)NC(CC(=O)Nc1nc(-c2ccccc2)c(C(C)=O)s1)c1ccccc1 (stereo not drawn) 6.2%
Cc1cccc(NC(=O)NC2(C)CCS(=O)(=O)C2)c1 (stereo not drawn) -12.1%
CC(=O)Nc1ccc(S(=O)(=O)Nc2nccc(/C=C/c3ccccc3F)n2)cc1 3.71%
CCCn1c(N)c(C(=O)CSc2nc3ccccc3c(=O)n2-c2ccc(OC)cc2)c(=O)[nH]c1=O 5.25%
CCC(=O)Nc1ccc(S(=O)(=O)Nc2c(NC)c3ccccc3oc2=O)cc1 8.74%
CN(C)[C@@H]1C(=O)C(C(N)=O)=C(O)[C@@]2(O)C(=O)C3=C(O)c4c(O)ccc(Cl)c4[C@@H](O)[C@H]3C[C@@H]12 14.1%
COc1ccccc1C(=O)COC(=O)CNS(=O)(=O)c1ccc(NC(C)=O)cc1 0.54%
CCCS(=O)(=O)Nc1ccc(-c2cn3c(n2)SCC3)cc1 -2.75%
CC(=O)C1=C(O)C(=O)N(c2ccc(Br)cc2)C1c1ccc([N+](=O)[O-])cc1 (stereo not drawn) -5.58%
Cc1[nH]c(C)c(S(=O)(=O)N2CCC(C)CC2)c1C(=O)N1CCCC1 14.2%
COc1cccc(N2CC(C(=O)Nc3c(C)cccc3C)CC2=O)c1 (stereo not drawn) -0.66%
CCN(CC)CCN1C(=O)C2C(C(=O)Nc3ccc(Br)cc3)C3C=CC2(O3)C1C(=O)NC1CCCCC1 (stereo not drawn) 5.67%
CC(C)c1nnc(NC(=O)CCC(=O)N2CCN(c3cccc(Cl)c3)CC2)s1 -2.44%
CCOc1ccc(C(=O)NC(=S)Nc2ccc(N3CCOCC3)c(Cl)c2)cc1[N+](=O)[O-] 7.49%
CC(CCN1CCN=C1N(C)C)c1ccccc1 (stereo not drawn) -6.72%
CCc1ccccc1NC(=O)c1ccc2snnc2c1 -10.4%
COC(=O)C1=C(C)N(C(C)c2ccccc2)C(=O)/C1=C\c1ccco1 (stereo not drawn) 9.16%
COc1ccc(-c2cc(=O)oc3cc(OCC(=O)N(C)C4CCS(=O)(=O)C4)ccc23)cc1 (stereo not drawn) -3.28%
COc1ccc(CCNC(=O)C2CCCN(S(=O)(=O)c3ccc(OC)cc3)C2)cc1 (stereo not drawn) 5.18%
Cn1c(=O)[nH]c(=O)c2c1[nH]c(=S)n2Cc1ccccc1 9.15%
COc1ccc(CCn2c(NN=C3CCCC3)nc3c2c(=O)[nH]c(=O)n3C)cc1 1.13%
CCOC(=O)CSc1nnc(NC(=O)C2CC(=O)N(c3ccc(F)cc3)C2)s1 (stereo not drawn) 6.41%
CCn1c(/C=C/Nc2ccccc2)[n+](CC)c2ccc(C(=O)OCC(F)(F)F)cc21 -1.72%
COc1cccc(CNS(=O)(=O)c2csc(C(N)=O)c2)c1 -4.82%
CCc1ccc(NC(=O)Nc2ccncc2)cc1 -0.73%
CN(C)CCOc1cccc(Br)c1 2.94%
CCC(=O)c1ccc(OC(=O)/C=C/c2cc(OC)c(OC)c(OC)c2)cc1 6.75%
Cc1ccc(O)c(-c2cc(C(=O)Nc3c(C)n(C)n(-c4ccccc4)c3=O)[nH]n2)c1 8.89%

inhibition, active:
COc1ccc(CCNC(=S)N2CCN(S(=O)(=O)c3ccc(F)cc3)CC2)cc1 34.3%
O=C(Nc1cccc(NC(=O)c2ccc(Br)cc2)c1)c1ccccc1 28.3%
Cc1[nH]n(C(N)=S)c(=O)c1N=Nc1ccc(Cl)cc1Cl 27.7%
COc1ccc(-c2ccc(Nc3ccc(S(=O)(=O)N4CCCC4)cc3)nn2)cc1OC 61.7%
CC(=O)Nc1ccc(S(=O)(=O)NCC(=O)OCc2cc(=O)oc3ccc4ccccc4c23)cc1 35.2%
CCOc1cccc(NC(=O)Cn2nc(-c3ccc4c(c3)OCCO4)ccc2=O)c1 35%
COc1ccc(C(=O)CSc2nnc(NC(=O)C3CC(=O)N(c4cccc(OC)c4)C3)s2)cc1 (stereo not drawn) 51.4%
C/C(=N\N=C(N)N)c1ccc(Cl)cc1 39.1%
O=C(Nc1ccc2ccccc2c1)Nc1ccc2snnc2c1 103%
CCOc1ccc(C(=O)NC(=S)Nc2ccc(NC(=O)C(C)C)cc2)cc1[N+](=O)[O-] 43.3%
